Bioassay records from PubChem.
A selection: hits, their analogues and other compounds. The true share with any hit is near 6.9%.
KB-V1 cytotox: KB-V1 MDR subline cytotoxicity; KB-V1 MDR cells viability, CellTiter-Glo, 72 h; Potency, µM (highest dose often 46.1 µM), usual class: cytotoxic; 3.4% of 400,000 active; AID 1347076; further: potency means the concentration at half of the fitted maximal effect; on the % scale 0 is the no-effect control and ±100 the full control effect; nearly all actives have a fitted effect of over 60% in size
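qHTS viability screen in drug-selected KB-V1 MDR cells: 72 h compound treatment at 37 degrees C, ATP luminescence end point.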
MCF10A rerep: inducers of DNA re-replication in MCF 10A breast cells; MCF 10A DNA re-replication, Hoechst nuclear intensity, 48 h; Potency, µM (top dose mostly 46.1 µM), inactives show at the top dose activity, positive = re-replication, hits mostly activators; 2.9% of 350,000 active; AID 624296; further: potency means the concentration at half of the fitted maximal effect; % of control where 0% means no effect; nearly all actives have a fitted effect of over 50% in size
KB-3-1 tox: kills parental KB-3-1 adenocarcinoma cells; KB-3-1 viability, CellTiter-Glo ATP luminescence, 72 h; Potency, µM (top dose mostly 46.1 µM), most hits filed as cytotoxic; 1.4% of 400,000 active; further: potency means the concentration at half of the fitted maximal effect; on the % scale 0 is the no-effect control and ±100 the full control effect; nearly all actives have a fitted effect of over 60% in size
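KB-3-1 parental drug-naive adenocarcinoma cells in DMEM/10% FBS, incubated 72 h at 37 C with pin-transferred compounds across a concentration series. Viability by CellTiter-Glo luminescence; concentration-response curves fitted after normalization.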
Giardia killer: kills Giardia lamblia; Giardia lamblia trophozoite viability; activity change, % at 7.66 µM, hits read low; 0.15% of 340,000 active; in the data active means activity change below about -80%; inconclusive means between about -30% and that limit;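 further: parasites exposed to compound for two days anaerobically before the ATP read; on the % scale 0 is the no-effect control and ±100 the full control effect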
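Giardia lamblia trophozoites (100 cells/well) were incubated with compounds for 48 h at 37 deg C under anaerobic conditions. Viability was read as ATP content by one-step luminescence after 15-30 min at room temperature.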
ASM inhibitor: blocks human secretory acid sphingomyelinase. P17405. placental ASM, HMU-PC fluorogenic substrate, 60 min. Potency, µM (top dose mostly 57.5 µM), inactives show at the top dose activity change, negative = inhibition, usual class: inhibitors. 0.006% of 340,000 active; further: potency means the concentration at half of the fitted maximal effect
Target sequence (P17405 47-631 limits assumed): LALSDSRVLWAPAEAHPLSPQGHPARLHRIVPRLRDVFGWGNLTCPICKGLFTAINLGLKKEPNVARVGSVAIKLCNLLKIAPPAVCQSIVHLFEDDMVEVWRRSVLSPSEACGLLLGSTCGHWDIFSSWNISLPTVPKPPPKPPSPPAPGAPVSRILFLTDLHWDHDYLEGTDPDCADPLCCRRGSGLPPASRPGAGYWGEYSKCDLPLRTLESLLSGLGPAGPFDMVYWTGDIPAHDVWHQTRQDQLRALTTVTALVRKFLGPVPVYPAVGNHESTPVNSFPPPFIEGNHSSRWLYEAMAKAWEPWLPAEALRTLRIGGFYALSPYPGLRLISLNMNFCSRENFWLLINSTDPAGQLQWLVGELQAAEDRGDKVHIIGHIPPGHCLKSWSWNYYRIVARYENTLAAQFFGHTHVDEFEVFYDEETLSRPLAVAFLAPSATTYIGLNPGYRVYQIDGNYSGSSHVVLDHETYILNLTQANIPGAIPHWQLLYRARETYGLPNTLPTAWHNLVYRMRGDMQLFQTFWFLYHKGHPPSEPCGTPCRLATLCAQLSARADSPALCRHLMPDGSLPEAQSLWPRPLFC
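qHTS format. ASM enzyme prepared from human placenta hydrolyses the fluorogenic substrate HMU-PC0 (9 uM final) over 60 min at 37 °C after a 10 min compound preincubation.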
SW480 rerep: DNA re-replication induction in SW480 cells | Potency, µM (series often up to 46.1 µM), inactives show at the highest dose re-replication activation, usual class: activators | SW480 DNA re-replication, Hoechst DNA content imaging, 48 h | 1.8% of 340,000 active; further: potency means the concentration at half of the fitted maximal effect; % of control where 0% means no effect; nearly all actives have a fitted effect of over 55% in size
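Image-based DNA-content assay: after two days of treatment, nuclei were labelled with the DNA dye Hoechst and imaged, and hits were compounds raising the count of nuclei showing high fluorescence intensity.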
* = called active by the depositor. Unless noted, the call rests on the fitted dose curve; in most records, active means well fitted curve in the direction sought with a large enough effect; inconclusive means small, poorly fitted or top-dose-only effect, or another doubt; inactive means no such curve, though single readings can be large; an effect the other way counts as inactive or inconclusive.

Screening O=C(OCc1cc(Cl)cc2c1OCOC2)c1cccnc1Cl returned KB-V1 cytotox inactive, MCF10A rerep 0%, KB-3-1 tox inactive, Giardia killer -7, ASM inhibitor -1% and SW480 rerep 4%.
Screening COc1cc2c(C#N)c(N3CCOCC3)nc(N)c2c(N)n1 returned KB-V1 cytotox inconclusive, MCF10A rerep inconclusive, KB-3-1 tox inactive, Giardia killer -25, ASM inhibitor 294% and SW480 rerep -2%.
`O=C(Nc1ccn(Cc2c(F)c(F)cc(F)c2F)n1)c1ccc(COc2ccc(Cl)cc2Cl)o1` gave KB-V1 cytotox 8.2µM*, MCF10A rerep 19%, KB-3-1 tox inactive, Giardia killer -8, ASM inhibitor -10% and SW480 rerep 3%.
`Cc1cccc(NC(=O)C2CCC(CNC(=O)[C@@H]3Cc4ccccc4CN3)CC2)c1` (some centres undefined) gave KB-V1 cytotox inactive, MCF10A rerep 3%, KB-3-1 tox inactive, Giardia killer 2, ASM inhibitor -1% and SW480 rerep 21%.
For CCOC(=O)CNC(=S)n1ncnc1N the results were KB-V1 cytotox inactive, MCF10A rerep -7%, KB-3-1 tox inactive, Giardia killer -11, ASM inhibitor 4% and SW480 rerep 5.8µM*.
COc1ccc(-c2nc3c(c(=O)[nH]c(=O)n3Cc3ccccc3)n2Cc2ccccc2)cc1 was read as KB-V1 cytotox 3.7µM*, MCF10A rerep inconclusive, KB-3-1 tox inconclusive, Giardia killer 0, ASM inhibitor -12% and SW480 rerep 3%.
Screening CCc1ccc(CSc2nc(-c3ccccc3OC)nc3c2Cc2c(CO)cnc(C)c2O3)cc1 returned KB-V1 cytotox inactive and KB-3-1 tox inactive.
Screening O=C(NC(=S)N(CCc1ccccc1)CCc1ccccc1)c1ccco1 returned KB-V1 cytotox 6.5µM*, MCF10A rerep 14%, KB-3-1 tox inconclusive, Giardia killer 2, ASM inhibitor -3% and SW480 rerep inconclusive.
O=c1[nH]c(Sc2ccc([N+](=O)[O-])cc2[N+](=O)[O-])nc2ccccc12 was read as KB-V1 cytotox inconclusive, MCF10A rerep 6.5µM*, KB-3-1 tox inactive, Giardia killer -21, ASM inhibitor -6% and SW480 rerep inconclusive.
Cc1cccc(C)c1NC(=O)COC(=O)c1ccc2[nH]c3c(c2c1)CCCC3 was read as KB-V1 cytotox inactive, MCF10A rerep 18µM*, KB-3-1 tox inactive, Giardia killer 41, ASM inhibitor -5% and SW480 rerep inconclusive.
Screening CCOc1ccc(C(=O)COC(=O)Cc2n[nH]c(=O)c3ccccc23)cc1 returned KB-V1 cytotox 4.6µM*, MCF10A rerep 1.6µM*, KB-3-1 tox 4.1µM*, Giardia killer -19, ASM inhibitor -2% and SW480 rerep 2.6µM*.
Screening Cc1cccc(NC(=O)CCCC(=O)OC(C)C(=O)c2ccccc2)c1 (centres undefined) returned KB-V1 cytotox inactive, MCF10A rerep 6%, KB-3-1 tox inactive, Giardia killer 0, ASM inhibitor -1% and SW480 rerep -23%.
`Cc1ccc(-c2nn3c(C)nnc3s2)cc1NC(=O)c1ccc(-c2ccc(Cl)cc2Cl)o1` gave KB-V1 cytotox inconclusive, MCF10A rerep 7.3µM*, KB-3-1 tox 21µM*, Giardia killer -4, ASM inhibitor 13% and SW480 rerep 18%.
`COc1cc(C(=O)Nc2ccccn2)cc(OC)c1OC` gave KB-V1 cytotox inactive, MCF10A rerep -1%, KB-3-1 tox inactive, Giardia killer 13, ASM inhibitor -3% and SW480 rerep -6%.
Cc1ccc(Cl)cc1NC(=O)C[n+]1ccc(Cc2ccc([N+](=O)[O-])cc2)cc1 was read as KB-V1 cytotox inconclusive, MCF10A rerep inconclusive, KB-3-1 tox 10µM*, Giardia killer -4, ASM inhibitor -4% and SW480 rerep 3%.
For O=C(Cn1ncc2c3ccccc3n(Cc3ccccc3F)c2c1=O)NCc1ccccc1Cl the results were KB-V1 cytotox inactive and KB-3-1 tox inactive.
`O=C(CCCN1C(=O)/C(=C\c2cccc(Br)c2)SC1=S)Nc1cccnc1` gave KB-V1 cytotox inactive, MCF10A rerep 8.2µM*, KB-3-1 tox inactive, Giardia killer -8, ASM inhibitor -6% and SW480 rerep 26%.
`CCc1ccc(CNC(=O)CSc2cc(=O)n(CC)c3ccccc23)cc1` gave KB-V1 cytotox inactive and KB-3-1 tox inconclusive.
For COC(=O)[C@@]12C[C@@H](CC(=O)N3CCN(C(=O)C4CC4)CC3)C(=O)N(Cc3cccc4ccccc34)C1=CCC(C)(C)C2 the results were KB-V1 cytotox inconclusive and KB-3-1 tox inactive.
`Cc1ccc(C(=O)N/C(=C/c2ccc(-c3cccc([N+](=O)[O-])c3)o2)C(=O)NC(C)C)cc1` gave KB-V1 cytotox 3.7µM*, MCF10A rerep 20%, KB-3-1 tox inactive, Giardia killer 1, ASM inhibitor -16% and SW480 rerep 0%.
Screening Cc1cccnc1NC(=O)CSc1ncnc2sc(C)c(C)c12 returned KB-V1 cytotox 15µM*, MCF10A rerep 10%, KB-3-1 tox inactive, Giardia killer -6, ASM inhibitor 12% and SW480 rerep -5%.
Screening COC(=O)c1ccc2c(=O)[nH]c(COC(=O)c3[nH]c(C)c(C(C)=O)c3C)nc2c1 returned KB-V1 cytotox inactive, MCF10A rerep inconclusive, KB-3-1 tox inactive, Giardia killer 8, ASM inhibitor -1% and SW480 rerep inconclusive.
For Cc1cccc2cc(C#N)c(NCCNC(=S)NCCCN3CCOCC3)nc12 the results were KB-V1 cytotox inactive, MCF10A rerep inconclusive, KB-3-1 tox inactive, Giardia killer -9, ASM inhibitor 257% and SW480 rerep 13%.
C/C(=N\Nc1cc(C)nc(-c2ccccc2)n1)c1cccc([N+](=O)[O-])c1 was read as KB-V1 cytotox inactive, MCF10A rerep 0.73µM*, KB-3-1 tox inactive, Giardia killer -19, ASM inhibitor -9% and SW480 rerep 6%.
`CCOC(=O)C(=O)N(C)c1c(CC)nc2c(OCc3ccccc3)cccn12` gave KB-V1 cytotox inactive and KB-3-1 tox inactive.
CCOC(=O)CN1N=C(/C=C/c2ccc(C(C)C)cc2)CCC1=O was read as KB-V1 cytotox 2.3µM*, MCF10A rerep 2%, KB-3-1 tox 7.3µM*, Giardia killer -3, ASM inhibitor -6% and SW480 rerep -5%.
Cc1ccc(N(CC(N)=O)C2SC(=O)N(Cc3ccccc3)C2=O)cc1 (centres undefined) was read as KB-V1 cytotox inactive, MCF10A rerep 21µM*, KB-3-1 tox inactive, Giardia killer 6, ASM inhibitor -7% and SW480 rerep inconclusive.
